Shown are actives, neighbours in structure and some others; about 1.6% of the full set was active somewhere.
V-ATPase pH = regulators of yeast V-ATPase proton pumping, primary screen, pHLuorin cytosolic pH fluorescence | hit rate 0.37% among 350,000 | response, % at 10 µM | S. cerevisiae; in the data active means response mostly above about 7.3%, no sharp cut-off; inactive means mostly below about 5.4%; further: actives read high
NPR2 activator = human GC-B receptor activators, primary screen, HEK293 GC-B cells, cGMP TR-FRET, EC30 CNP; Atrial natriuretic peptide receptor 2 (Homo sapiens), P20594; 0% at EC30 CNP, 100% saturating CNP; activation, % at 10 µM; hit rate 0.11% among 370,000; AID 1920062, 2024;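 active means activation at 10 µM reaching about 35% in either raw or pattern-adjusted values, limit read from the data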
GC-A act = GC-A stimulated cGMP production enhancers – HEK293 GC-A cells, cGMP TR-FRET, EC30 ANP, primary screen. Atrial natriuretic peptide receptor 1 (Homo sapiens), P16066. 0% at EC30 ANP, 100% saturating ANP. hit rate 0.14% among 370,000. activation, % at 10 µM; in the data active means activation above about 40%
PG9 binder = binders of HIV-1 gp120 antibody PG9, primary screen, biochemical, TR-FRET. HIV-1 gp120 / PG9 antibody interaction. TR-FRET gp120-PG9 antibody binding. inhibition, % at 6.7 µM. hit rate 0.43% among 360,000; in the data active means inhibition above about 8.5%
NR1D1 modulator = modulators of Rev-erb alpha DNA binding, primary screen, biochemical, FITC-DNA, fluorescence polarization, uHTS | Rev-erbα–FITC-DNA binding, 90 min | hit rate 0.79% among 370,000 | Nuclear receptor subfamily 1 group D member 1 (Homo sapiens), P20393 | activity, % at 10 µM | AID 1259318, 2017;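 active means activity above about 14%, limit read from the data; passing the limit was not always enough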;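 further: 0% = DMSO wells with 35 nM protein and 100% = DMSO wells with 750 nM protein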
Target sequence (P20393 whole entry, looked up): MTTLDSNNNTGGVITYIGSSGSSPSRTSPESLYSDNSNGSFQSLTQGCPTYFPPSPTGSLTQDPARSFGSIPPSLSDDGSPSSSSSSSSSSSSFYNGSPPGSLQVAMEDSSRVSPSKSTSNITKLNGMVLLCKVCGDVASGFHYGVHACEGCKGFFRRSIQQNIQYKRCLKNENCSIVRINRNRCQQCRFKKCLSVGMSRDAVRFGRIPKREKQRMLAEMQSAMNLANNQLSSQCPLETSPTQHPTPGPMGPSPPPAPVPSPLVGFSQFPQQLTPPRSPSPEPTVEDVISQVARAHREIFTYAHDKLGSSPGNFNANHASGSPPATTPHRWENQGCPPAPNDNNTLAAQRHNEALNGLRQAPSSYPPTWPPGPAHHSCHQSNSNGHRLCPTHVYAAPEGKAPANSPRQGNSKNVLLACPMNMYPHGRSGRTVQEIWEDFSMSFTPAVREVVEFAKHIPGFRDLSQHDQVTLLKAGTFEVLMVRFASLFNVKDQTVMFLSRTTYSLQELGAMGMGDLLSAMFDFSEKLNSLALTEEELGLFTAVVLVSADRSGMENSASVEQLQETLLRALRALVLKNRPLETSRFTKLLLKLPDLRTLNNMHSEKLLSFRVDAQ
Rev-erbA confirm = modulators of Rev-erb alpha DNA binding, confirmation, biochemical, FITC-DNA, fluorescence polarization, single point | shares compounds with NR1D1 modulator | 90 min | AID 1259319, 2017 | activation, % at 25 µM | hit rate 61% among 3,000;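 active means activation at or above a set limit, or at least 3 SD above the negative control mean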;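 further: 0% = 35 nM protein with DMSO and 100% = 750 nM protein high control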
RORg DNA counter = modulation of RORgamma DNA binding, dose response, counter-screen for Rev-erb alpha modulator project, biochemical, fluorescence polarization, FITC-DNA; hit rate 8% among 910; purified RORgamma protein-FITC-DNA binding; IC50, µM; shares compounds with NR1D1 modulator;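 active means Compounds whose fitted half-maximal concentration for disrupting protein-DNA binding is below 10 micromolar; the record names Rev-erb in its text, so the target is in doubt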
Numbers without * were called inactive; i = inactive; . = not tested or not shown.

SMILES	V-ATPase pH	NPR2 activator	GC-A act	PG9 binder	NR1D1 modulator	Rev-erbA confirm	others
COc1cccc(N2CCN(c3ccc4nnc(CCC(=O)Nc5cccc(C(C)=O)c5)n4n3)CC2)c1	1	-7	6	-2	27*	8
COC(=O)C1CCN(C(=O)CN2CCC(C(=O)c3ccc(C)cc3)CC2)CC1	.	-3	1	.	0	.
CC(C)CCNC(=O)c1ccc(Cn2c(=S)[nH]c3ccccc3c2=O)cc1	2	0	2	4	29*	26*
CCC[C@H]1[C@@H](NC(=O)c2cccc(C(F)(F)F)c2)CC[C@@]23CCCN2C(=O)CCC[C@@H]13	.	-20	-17	.	-6	.
CC(C)c1ccc(C2/C(=C(\O)c3ccc4c(c3)OCCO4)C(=O)C(=O)N2CCN2CCOCC2)cc1 (stereo unspecified)	-6	-2	0	5	6	.
COc1ccccc1C(=O)NNC(=O)c1cccc(Cl)c1	1	3	2	0	29*	9
CCCCN(Cc1ccccc1)S(=O)(=O)c1ccc2c(c1)n(C)c(=O)c(=O)n2C	0	-6	-1	-1	45*	10
Cc1ccc(N(C)c2nc(N)nc(N)c2N=O)cc1	.	-3	15	-4	-21	.
O=C1CSc2ccc(C(=O)N3CCCC(C(=O)N4CCN(c5ccc(F)cc5)CC4)C3)cc2N1 (stereo unspecified)	.	-3	1	.	-9	.
COC(=O)c1ccc(Cn2ccc3ccc(-c4ccc5ccn(C(=O)c6cccc(OC)c6)c5c4)cc32)cc1	.	2	-2	.	40*	52*	RORg DNA counter=>40
C[C@@H]1/C=C/CC(=O)N[C@H](c2cccc(Br)c2)[C@H](C)/C=C/CC(=O)N[C@@H]1c1cccc(Br)c1	.	-2	-2	.	5	.
Cc1cccc2cc(C#N)c(NCCNC(=O)NC3CCCCC3)nc12	-3	-6	-13	1	62*	31*	RORg DNA counter=>40
Cc1ccc2c3c(c(SCC(=O)Nc4nonc4C)nc2c1)CCCC3	0	13	2	0	26*	39*	RORg DNA counter=>40
COc1cc(SC)ccc1C(=O)Nc1ccc(Cl)cn1	0	-6	-8	0	18*	34*	RORg DNA counter=i
COc1ccccc1NC(=S)NC(C)=O	0	-1	4	-1	1	.
CCOC(=O)[C@]12CCCC=C1N(Cc1ccc(OC)cc1)C(=O)[C@@H]2CC(=O)NCc1cccc(C(F)(F)F)c1	.	3	-1	.	-1	.
CCOc1ccc(-n2cc(C(=O)Nc3cccc(C)n3)c3cc(OC)c(OC)cc3c2=O)cc1	-4	36*	26	1	35*	12
COc1cccc(NC(=S)Nc2cc(C)cc(C)n2)c1	-3	2	1	-1	31*	8
CC(=O)Nc1ccc(C(=O)CSc2nnc3scc(-c4ccccc4)n23)cc1	1	1	-1	-14	4	.
O=C(C1=NN[C@@H]2C(=O)N(Cc3ccccc3)C(=O)[C@H]12)c1ccc([N+](=O)[O-])cc1	4	-4	-1	0	16*	4
CCCCCOc1ccc(NC(=O)CSc2cccc3cccnc23)cc1	-1	1	5	-2	46*	39*	RORg DNA counter=1.4*
CC(C)(C)c1ccc(-c2nnc(SCC(=O)Nc3ccc(Oc4ccccc4)cc3)n2Cc2ccco2)cc1	.	8	4	.	2	.
O=C(Nc1nnc(SCc2ccccc2)s1)c1cccs1	-2	4	4	1	2	.
CCC(CC)COC(=O)C1=C(C)NC(=O)NC1c1ccc(OC)cc1 (stereo unspecified)	1	-3	-11	-2	21*	20*
Cc1ccc(CNC(=O)OC(C)(C)C)c(/C=C/S(=O)(=O)NC2CCCC2)c1	.	-6	-2	.	-3	.
O=C(Nc1ccc(Br)cc1)O[C@@H]1CC[C@@]23CCCN2C(=O)CCC[C@H]3C1	.	-11	0	.	-1	.
